YB-1 expression – inhibitors of YB-1 gene expression, primary screen, cell-based, fluorescence. U2OS, qRT-PCR YB-1 vs CDIP delta delta Cp, 16 h; active compounds read high; zero = DMSO, each unit about twofold. delta delta Cp (YB-1 minus CDIP) (no concentration beside the values). actives 0.37% (n = 30,000). AID 434959, 2010;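 active means delta delta Cp rounded down to an integer at or above 3, about 3 SD of DMSO wells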;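 further: higher means less YB-1 transcript or more CDIP transcript relative to DMSO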
ROS inducer – ROS inducers in U2OS cancer cells, primary screen, cell-based, H2DCF-DA fluorescence | U2OS ROS induction | ROS induction (% of piperlongumine), % at 10 µM | actives 2% (n = 46,000) | AID 624156, 2012; in the data active means ROS induction above about 79%, passing the limit was not always enough;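 further: 0% = DMSO vehicle median and 100% = reference compound median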
* marks the source's active call; other numbers are inactive results; . = not tested or not shown. This is a sample that favours compounds with a hit; in the whole collection about 2.3% have one here.

SMILES | YB-1 expression | ROS inducer
COc1ccccc1OCC(=O)Nc1cccc(-c2nnc(-c3ccccc3)o2)c1 | . | -2
Cc1c2c(nc3c(C(=O)NC4CCCC(C)C4C)cnn13)CCCC2 (configuration not stated) | . | 90*
Cc1noc(C)c1NC(=O)Nc1ccc2c(c1)C(=O)N([C@H](C)CO)C[C@H](C)[C@@H](CN(C)Cc1ccc(Cl)c(Cl)c1)OCCCC[C@@H](C)O2 | 6.1* | 10
O=C1c2ccccc2NC(c2ccccc2)N1N=C1CCCCCC1 (configuration not stated) | -0.94 | 96*
Cc1ccc(S(=O)(=O)Nc2ccc3c(c2)CC(=O)N([C@@H](C)CO)C[C@@H](C)[C@@H](CN(C)S(=O)(=O)c2cccs2)O3)cc1 | 0.11 | 0
COc1ccc(CCN2C(=O)c3oc4ccc(C)cc4c(=O)c3C2c2cccc([N+](=O)[O-])c2)cc1OC (configuration not stated) | . | -9
COc1cccc(C2CC(C(F)(F)F)n3ncc(C(=O)NCc4cccnc4)c3N2)c1 (configuration not stated) | . | 101*
C[C@@H]1CCCCO[C@@H](CN(C)C(=O)C2CCCCC2)[C@@H](C)CN([C@H](C)CO)C(=O)c2cc(NS(=O)(=O)c3ccc(Cl)cc3)ccc2O1 | 0.62 | 101*
CC(C)CNC(=O)c1ccc(COc2cc(Cl)ccc2Cl)o1 | . | 7
C[C@H]1CN([C@@H](C)CO)C(=O)c2cccc(NS(C)(=O)=O)c2O[C@@H]1CN(C)S(=O)(=O)c1cccs1 | 0.29 | -6
C[C@H](CO)N1C[C@H](C)[C@@H](CN(C)C(=O)NC2CCCC2)OCc2cn(nn2)CCCC1=O | 0.0026 | 31
Cc1noc(C)c1NC(=O)N(C)C[C@H]1Oc2ccc(NC(=O)CCCCCC(=O)Nc3ccccc3N)cc2CC(=O)N([C@@H](C)CO)C[C@H]1C | 0.054 | 30
C[C@H]1CN([C@@H](C)CO)C(=O)c2cc(NS(=O)(=O)c3ccc(Cl)cc3)ccc2O[C@H]1CN(C)C(=O)Nc1ccccc1 | -0.63 | 4
CCOC(=O)c1cnc2c(-c3ccccc3)cnn2c1C | . | 45
C[C@H](CO)N1C[C@H](C)[C@H](CN(C)Cc2ccc(Oc3ccccc3)cc2)Oc2c(NC(=O)c3nc4ccccc4s3)cccc2C1=O | 0.25 | 48
C=CCN(CC=C)c1nc(-c2ccccc2)nc2ccccc12 | . | 46
Cn1c(SCCC(=O)O)nnc1-c1ccncc1 | . | 66
C[C@H]1CN([C@@H](C)CO)C(=O)c2cc(NC(=O)Cc3cn(C)c4ccccc34)ccc2O[C@H]1CN(C)Cc1ccc(Oc2ccccc2)cc1 | -0.12 | -1
COCCOC(=O)N1C(=O)[C@@]2(c3cc(C#Cc4ccc(OC)cc4)ccc31)[C@H](c1ccccc1OCCO)N1[C@H](c3ccccc3)[C@H](c3ccccc3)OC(=O)[C@H]1[C@@H]2C(=O)N1CCN(c2ncccn2)CC1 | 0.08 | 32
O=C(Cn1c(-c2cccs2)cc2ccccc21)N1CCCCC1 | . | -3
Cc1noc(C)c1NC(=O)Nc1ccc2c(c1)CC(=O)N([C@H](C)CO)C[C@@H](C)[C@@H](CN(C)S(=O)(=O)c1cn(C)cn1)O2 | 0.74 | -7
Cn1c2ccccc2c2nnc(SCC(=O)c3ccc(Cl)cc3)nc21 | . | 117*
COc1ccc([Si](C)(C)[C@H]2[C@H](CCn3cc(CCO)nn3)O[C@@]3(C(=O)N(Cc4ccc(N5CCOC5=O)cc4)c4ccccc43)[C@@H]2C)cc1 | 0.13 | 145*
CC(C)NC(=O)Nc1ccc2c(c1)C(=O)N([C@H](C)CO)C[C@H](C)[C@H](CN(C)C(=O)Cc1ccccc1)OCCCC[C@@H](C)O2 | -0.22 | 6
C=CCNC(=O)[C@H]1[C@@H]2C(=O)O[C@@H](c3ccccc3)[C@@H](c3ccccc3)N2[C@@H](c2ccccc2OCCO)[C@]12C(=O)Nc1ccc(C#CCCO)cc12 | 0.12 | 72
SMILES | YB-1 expression | ROS inducer
O=C(CSc1nc2ccccc2n1S(=O)(=O)c1ccc(Cl)cc1)NCCc1ccccc1 | . | -5
C[C@@H]1CN([C@H](C)CO)C(=O)Cc2cc(NC(=O)NC3CCCCC3)ccc2O[C@@H]1CN(C)Cc1ccc(Oc2ccccc2)cc1 | -0.6 | 131*
C=CCN1C(=O)[C@@]2(O[C@@H](CCn3cc([C@H](O)c4ccccc4)nn3)[C@H]([Si](C)(C)c3ccc(OC)cc3)[C@H]2C)c2cc(N3CCOC3=O)ccc21 | -0.098 | 63
C[C@@H]1CN([C@H](C)CO)C(=O)c2cccc(NC(=O)C3CCOCC3)c2O[C@@H]1CN(C)C(=O)NC1CCCCC1 | 11* | -12
CCOC(=O)c1ccc2nc(C(F)(F)F)nc(N3CC(C)OC(C)C3)c2c1 (configuration not stated) | -0.72 | 108*
C[C@H](CO)N1C[C@H](C)[C@H](CN(C)S(=O)(=O)c2ccc(Cl)cc2)Oc2ccc(NC(=O)Cn3cnnn3)cc2CC1=O | 0.051 | 126*
C[C@H](CO)N1C[C@H](C)[C@H](CN(C)Cc2ccccc2)Oc2ncc(-c3cccc(C(F)(F)F)c3)cc2C1=O | 0.14 | 42
CN(C)CCC=C1c2ccccc2C=Cc2ccccc21 | 0.16 | 18

High-throughput results: PubChem BioAssay, Broad Institute
